# Measurements from PubChem BioAssay AID588334 (Broad Institute, 2011).
# In all, about 300,000 compounds went through this assay and about 2,300 (0.77%) were called active. This is one part of a sample in which actives are shown more often than they occur. Values without a mark were called inactive.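 Rule for the calls: active = mean activation of at least 80% with every replicate also reaching 80%; inconclusive = mean reaches 80% but some replicate falls short; inactive = the rest.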
# Experiment: activators of MITF-driven TRPM1 promoter reporter, primary screen, cell-based, SK-MEL-5, luciferase, single point (AID 588334);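 note: 0% = neutral control wells and 100% = parthenolide positive control wells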
# Conditions: SK-MEL-5 TRPM1-promoter luciferase, 24 h; at 12.5 µM; stronger effect = higher value; % of positive control, neutral wells = 0
row,Structure (SMILES),activation
1,CC(=O)Nc1cccc(-c2csc(Nc3cccc(C)n3)n2)c1,137% (active)
2,Cc1ccc(C(=O)c2c(NC(=O)c3ccccc3)sc(C)c2C)cc1,24.2%
3,O=C(c1ccc(F)cc1)N1CCCC(c2nc(-c3cccs3)no2)C1 (stereo not drawn),-6.36%
4,C=C(C)C(=O)Nc1cccc(C(C)=O)c1,5.72%
5,CCS(=O)(=O)Nc1ccc(C(=O)NCCSc2ccccc2)cc1,82.4% (active)
6,COc1cccc(C(=O)CC(=O)C(=O)Nc2ccc([N+](=O)[O-])cc2C)c1,0.189%
7,CCCCNc1c(-c2ccc(OC)c(Sc3ccc(OC)cc3)c2)nc2ccc(Cl)cn12,4.02%
8,O=C(Cc1ccc(NC(=O)C2CCCN(C(=O)CCc3ccccc3)C2)cc1)Nc1ccc(C(=O)N2CCOCC2)cc1 (stereo not drawn),8.07%
9,O=C(O)c1ccc(Cn2cnc3c(=S)nc[nH]c32)cc1,6.13%
10,Nc1cc(=O)n(Cc2ccccc2)c(=O)n1Cc1ccccc1,-2.74%
11,O=C(Nc1ccccc1)Oc1cccc2cccnc12,-34.4%
12,O=c1ccn([C@@H]2O[C@H](CNS(=O)(=O)c3cc4ccccc4s3)[C@@H](O)[C@H]2O)c(=O)[nH]1,-4.34%
13,NN=C(NN=Cc1ccccc1)c1ccccc1,35.2%
14,O=C(NCc1ccccc1)c1cccc(NC(=O)C2CCCCC2)c1,-5.07%
15,COc1ccc(N2CCN(Cc3nnc(-c4ccccc4)o3)CC2)cc1,-2.12%
16,Cc1ccc2nc(N3C(=O)C(O)=C(C(=O)c4ccco4)C3c3cccc(O)c3)sc2c1 (stereo not drawn),10%
17,Cc1nc2ccc(NC(=O)C(F)(F)F)cc2o1,-1.51%
18,Cn1c(SCc2c(F)cccc2Cl)nnc1-c1cnccn1,90.4% (active)
19,COc1cccc(CNC(=O)CCCC(=O)Nc2cccc([N+](=O)[O-])c2)c1,-21%
20,O=C(Nc1nc(-c2ccc(-c3ccccc3)cc2)cs1)c1cnccn1,1.68%

row,Structure (SMILES),activation
1,NC(=O)N1CCc2ccccc21,-5.85%
2,CCC1([N+](=O)[O-])COC(c2ccc(C(C)C)cc2)OC1 (stereo not drawn),53.9%
3,CC(C)c1ccc(/C=C/C(=O)NCCCN2CCOCC2)cc1,4.51%
4,Cc1ccc(C(=O)Nc2ccccc2-c2ccccc2)cc1S(=O)(=O)Nc1ccccc1,3.07%
5,Cc1ccccc1OCC(=O)Nc1ccc(S(=O)(=O)N2CCOCC2)cc1,-5.13%
6,O=C(NCCc1ccccc1)c1cccc(NC(=O)c2ccccc2)c1,20.5%
7,O=C1CC(c2ccccc2)C(=O)N2C(=O)CC(c3ccccc3)C(=O)N12 (stereo not drawn),1.12%
8,CCCCN1CC(COc2ccccc2)Oc2cccc(F)c2S1(=O)=O (stereo not drawn),-2.06%
9,O=[N+]([O-])c1ccc(NS(=O)(=O)c2ccccc2)c(Cl)c1,-5.26%
10,O=C(Nc1cccc(S(=O)(=O)N2CCCC2)c1)c1cncc(Br)c1,15.2%
11,O=C(NC(=S)NC1CCCCC1)c1ccc(Cl)cc1,138% (active)
12,Cc1c(CCC(=O)O)c(=O)oc2cc(OCc3ccc(Br)cc3)ccc12,-2.55%
13,Cc1cccnc1CC(C)NC(=O)c1cc(COc2cncc(Cl)c2)on1 (stereo not drawn),51.4%
14,NC(=O)C1CCN(C(=O)c2cc(S(=O)(=O)N3CCN(c4ccccc4)CC3)ccc2Cl)CC1,-3.4%
15,O=C1OCC2=C1C(c1ccc(Cl)cc1)c1cc3c(cc1O2)OCO3 (stereo not drawn),3.92%
16,FC(F)(F)c1ccnc(Oc2ccc(C3=NCCS3)cc2)c1,102% (active)
17,Cc1nc(NC(=O)c2ccc3c(c2)OCCO3)ccc1Br,122% (active)
18,Fc1cccc(Cl)c1CSc1ccc(-c2ccco2)nn1,93.7% (active)
19,CCC(=O)Oc1cccc(C(=O)Nc2ccc(-c3nnc(-c4ccco4)o3)cc2)c1,85.5% (active)
20,Cc1occc1C(=O)Nc1nnc(-c2ccncc2)s1,23%

row,Structure (SMILES),activation
1,O=C(CNC(=O)c1cc(S(=O)(=O)N2CCOCC2)ccc1N1CCCC1)Nc1ccc(F)c(F)c1,-3.17%
2,CCCCN(C(=O)CSCc1ccc(C)cc1)c1c(N)n(Cc2ccccc2)c(=O)[nH]c1=O,15.5%
3,COc1ccc(-c2nnc(-c3ccc4ccccc4c3)o2)cc1,93.8% (active)
4,Cc1nc2cc(NC(=O)Nc3cccc(F)c3)ccc2n1C,12.9%
5,Cc1ccc(-c2csc(NC3OC(=O)c4ccccc43)n2)cc1 (stereo not drawn),-32.1%
6,CCc1ccc(NC(=O)Cn2ncn3c(cc4ccccc43)c2=O)cc1,-8.34%
7,C1=C(CCNc2ncnc3c2cnn3-c2ccccc2)CCCC1,94.3% (active)
8,CCOC(=O)c1nc(Nc2ccc(C(=O)OC)cc2)c2ccccc2n1,8.95%
9,CC1(C)C[C@H]2C3=CCC4[C@@]5(C)CC[C@H](O)[C@](C)(CO)C5CC[C@@]4(C)[C@]3(C)C[C@@H](O)[C@@]2(CO)[C@@H](O)[C@@H]1O (stereo partly drawn),-11.2%
10,O=[N+]([O-])c1ccc(COc2ccccc2CN2CCOCC2)cc1,-8.16%
11,COc1ccccc1OCCCC(=O)Nc1ccc2c(c1)OCCO2,24.7%
12,CC(=O)Nc1ccc(-c2csc(NC=C3C(=O)OC(C)(C)OC3=O)n2)cc1,8.13%
13,Cc1cc(C(=O)N/N=C\C(Br)=C\c2ccccc2)c(C)o1,15.4%
14,CCOc1ccc(C(=O)Nc2ccncc2)cc1,41.4%
15,Cc1ccc2nc(N3CCN(C(=O)c4ccco4)CC3)sc2c1,103% (active)
16,CSc1ccccc1OCc1cc(C(=O)N(C)CCc2c(C)n[nH]c2C)no1,1.76%
17,Cc1ccoc1C(=O)Nc1cccc(Oc2ccccc2)c1,87% (active)
18,Cc1nnsc1C(=O)N/N=C/c1cccc(C(F)(F)F)c1,15.6%
